Most compounds without a hit are left out; they make up all but 11% or so of the library.
Pf growth 96h: Primary qHTS for delayed death inhibitors of the malarial parasite plastid, 96 hour incubation; P. falciparum luciferase reporter growth, 96 h; AID 504834, 2011; Potency, µM (titrated, usually from 28.7 µM), without a hit: top-dose activity change, negative = inhibition, hits mostly inhibitors; 320,000 tested, 6.9% active
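Plates of compound plus infected erythrocytes (2% hematocrit, 0.05% parasitemia final) incubate 96 hours, 37 C, 5% CO2. Detection reagent added; reduced luminescence from the parasites' luciferase reporter flags inhibition.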
Pf growth 48h: Primary qHTS for delayed death inhibitors of the malarial parasite plastid, 48 hour incubation; P. falciparum luciferase growth in erythrocytes, 48 h; Potency, µM (top dose mostly 28.7 µM), without a hit: at the highest dose activity change, negative = inhibition, most hits filed as inhibitors; 310,000 tested, 5.9% active; AID 504832, 2011
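A one-generation exposure of luciferase-tagged malaria parasites in RPMI 1640/Albumax erythrocyte culture, 37 C and 5% CO2. Inhibition is inferred from decreased luminescence after adding detection reagent.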
HCV inh: qHTS Assay for Inhibitors of Hepatitis C Virus (HCV). 340,000 tested, 3.4% active. Potency, µM (titrated, usually from 41.8 µM), for inactives: at the highest dose activity change, negative = inhibition, hits mostly inhibitors. Huh7.5.1 HCVcc-Cre infection, luciferase reporter, 44 h
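Luciferase read-out (15 sec integration) after a 15 min room-temperature substrate step quantifies HCVcc-Cre infection. Cells, 1,000 per well, had compound added 4 h post-plating, then virus at ~0.5 moi, and were cultured 44 h.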
AmpC inh detg: qHTS Inhibitors of AmpC Beta-Lactamase (assay with detergent). P00811. AmpC hydrolysis of nitrocefin, absorbance 480 nm, 0.01% Triton. Potency, µM (top dose mostly 114 µM), for inactives: at the top dose activity change, negative = inhibition, most hits filed as inhibitors. 370,000 tested, 0.041% active. AID 485294, 2010;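 note: 0% = no-compound wells and -100% = no-enzyme wells; nearly all actives have a fitted effect of over 25% in size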
Target sequence (P00811 whole entry, looked up): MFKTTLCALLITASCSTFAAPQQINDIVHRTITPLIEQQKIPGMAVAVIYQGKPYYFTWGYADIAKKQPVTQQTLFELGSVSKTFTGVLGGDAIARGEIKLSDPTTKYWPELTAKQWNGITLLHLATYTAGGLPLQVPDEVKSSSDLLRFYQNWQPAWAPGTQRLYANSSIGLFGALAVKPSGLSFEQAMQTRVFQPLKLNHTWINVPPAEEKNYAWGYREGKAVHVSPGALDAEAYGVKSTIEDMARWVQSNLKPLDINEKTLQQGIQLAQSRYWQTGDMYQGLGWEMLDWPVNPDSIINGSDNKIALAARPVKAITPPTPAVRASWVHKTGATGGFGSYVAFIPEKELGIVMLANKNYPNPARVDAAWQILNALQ
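20 mM phosphate pH 7.0 + 0.01% (detergent screen) or 0.0001% Triton X-100; 5.3 nM AmpC reagent; cpd preinc 15 min RT; nitrocefin (800 uM stock) to start; A480 q20 s × 4 min; Activity was normalised to no-enzyme and no-compound control wells.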
AMA1-RON2 inh: qHTS for Inhibitors of AMA1-RON; Towards Development of Antimalarial Drug Lead: Primary Screen | 360,000 tested, 0.2% active | Potency, µM (top dose mostly 58.2 µM), for inactives: at the top dose activity change, negative = inhibition, hits mostly inhibitors | AID 720542, 2013 | AlphaScreen AMA1-biotinylated RON2 peptide binding;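 note: 0% = vehicle wells and -100% = peptide control; nearly all actives have a fitted effect of over 45% in size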
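AMA1 (3D7) with his tag at 25 nM final met compounds first, then biotinylated RON2 peptide at 25 nM; detection used donor plus acceptor beads, 10 µg/mL apiece, read by AlphaScreen after 30 min at room temperature.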
AmpC no deterg: qHTS Inhibitors of AmpC Beta-Lactamase (assay without detergent). P00811. AmpC nitrocefin hydrolysis, absorbance 480 nm, 0.0001% Triton. Potency, µM (doses to about 57.1 µM), inactives show at the highest dose activity change, negative = inhibition, actives largely listed as inhibitors. 330,000 tested, 0.52% active;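 note: plate controls were no compound for no effect and no enzyme for full effect; nearly all actives have a fitted effect of over 20% in size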
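20 mM phosphate pH 7.0 + 0.01% (detergent screen) or 0.0001% Triton X-100; 5.3 nM AmpC reagent; cpd preinc 15 min RT; nitrocefin (800 uM stock) to start; A480 q20 s × 4 min; Activity was normalised to no-enzyme and no-compound control wells.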
Numbers without * were called inactive; u = inconclusive; x = no result given; [ ] = dose if it differs, or a comment. Calls come from the whole dose curve; as a rule, active = well fitted curve in the direction sought with a large enough effect; inconclusive = small, poorly fitted or top-dose-only effect, or another doubt; inactive = no such curve, though single readings can be large; an effect the other way counts as inactive or inconclusive. Unless noted, % is set by controls: 0 for no effect and ±100 for the full control effect; potency is the fitted concentration of half-maximal effect.

SMILES	Pf growth 96h	Pf growth 48h	HCV inh	AmpC inh detg	AMA1-RON2 inh	AmpC no deterg
O=S(=O)(Nc1ccc2c(c1)nc1n2CCN(Cc2ccccc2)C1)c1ccc(F)cc1	-16%	12µM*	u	-18%	-3%	-26%
Cc1cccc(NC(=O)C2CCCN2S(=O)(=O)c2ccc3c(c2)n(C)c(=O)c(=O)n3C)c1 (configuration not stated)	8.3µM*	2%	2%[8.37 µM]	u	17%	-30%
Cc1cc(C(=O)OCC(=O)Nc2sc3c(c2C#N)CCC(C)C3)c2ccccc2n1 (configuration not stated)	41%	20%	4%	2%	-8%	14µM*
CCN(CC)S(=O)(=O)c1cccc(C(=O)NC(Cc2c[nH]c3ccccc23)c2nnc3n2CCCCC3)c1 (configuration not stated)	10µM*	u	10%	0%	-3%	184%
CC1=C(C(=O)Nc2ccc(C)cc2C)C(c2cccs2)n2nc(SCc3ccccc3Cl)nc2N1 (configuration not stated)	x	x	x	18%	x	x
COc1ccc(N/C(N)=N/c2nc(C)cc(C)n2)cc1	x	x	x	x	3%	x
O=C(CCn1cccc1)Nc1cccc(F)c1	12µM*	13%	13%	-3%	-9%	-10%
CCC1Nc2ncnc(N3CCOCC3)c2N(Cc2ccccc2)C1=O (configuration not stated)	29%	u	8%	-3%	18%	1%
Cc1cccc(C)c1OCc1cc(=O)n2c3c(sc2n1)CCCC3	x	x	x	6%	x	x
CCc1c(C(=O)Nc2ccc(S(=O)(=O)N3CCOCC3)cc2)csc1C	16%	u	10µM*	-3%	-5%	1%
CCCCCC(=O)OC(CN1CCCCC1)CN1CCCC1=O (configuration not stated)	10µM*	15%	0%	-13%	-3%	-7%
Cn1c(=O)c2c(SCC(=O)NCC3CCCO3)nc(-c3cccc(F)c3)nc2n(C)c1=O (configuration not stated)	x	x	x	23%	x	x
C#CCOCCOCCOCCNc1nc(N2CCN(C(=O)CCCCCCCCCCNC(=O)[C@H](CO)n3cc(CCCSC)nn3)CC2)nc(N2CCN(C(=O)CCCCCCCCCCNC(=O)[C@H](CCCN=C(N)N)n3cc(C[C@@H](C)CC)nn3)CC2)n1	5.2µM*	1.5µM*	u	1%	u	211%
CCc1ccc(S(=O)(=O)NCCc2csc(-c3cccnc3)n2)s1	u	13%	11%	3%	12%	35µM*
CSc1nncc(/C(C)=N\Nc2ccccc2)n1	0%	49%	-27%	-6%	-20%	-17%
COC(=O)c1ccc(NC(=O)Nc2ccc(F)cc2F)cc1	8%	246%	11µM*	0%	1%	-30%
Cn1ccnc1C1CCCCN1Cc1nc(-c2ccc(Cl)cc2)no1 (configuration not stated)	u	12µM*	21%	-1%	0%	91%
CCNC(=O)c1cnc2sc(N3CCC(C)CC3)nn2c1=O	x	x	x	4%	x	x
COc1ccc(C)cc1NC(=O)CSc1nc(=O)n(Cc2ccccn2)c2c1CCC2	x	x	x	1%	x	x
COc1ccc(O)c(-c2cc(-c3ccccc3Cl)[nH]n2)c1	-13%	u	u	u	49%	-44%
O=C(NCc1ccc(F)cc1)c1cc(Sc2ccc(F)cc2F)nc2ccccc12	x	x	x	5%	x	x

Screening data (PubChem BioAssay)
